Inconclusive results are not listed. Calls of active or inactive are those of the source. How the source made its calls, unless noted: active means hit-call score of the fitted dose curve at least 0.9, where 1 is the maximum; inconclusive means response in the unintended direction; inactive means score below 0.9.
Columns and labels:
[1] = ATG_TAL_CIS: Attagene CIS-FACTORIAL HepG2 Assay for human TAL Basal Promoter (AID 2282966; active means hit-call score of the fitted dose curve at least 0.9, where 1 is the maximum; inactive means score below 0.9;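 further: background control endpoint measuring basal TAL promoter reporter mRNA not a specific factor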); conditions: HepG2 Attagene cis-factorial TAL promoter reporter; actives raise or lower the signal
In short: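 Basal-promoter background-control endpoint from a multiplexed HepG2 reporter panel. Cells were exposed 24 h, then reporter mRNA was read by RT-PCR/CE fluorescence and fitted in both directions relative to DMSO.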

[2] = ATG_TGFb_CIS: Attagene CIS-FACTORIAL HepG2 Assay for human Transforming Growth Factor (TGF) (AID 2282967; active means hit-call score of the fitted dose curve at least 0.9, where 1 is the maximum; inactive means score below 0.9); conditions: HepG2 Attagene CIS TGFb reporter, mRNA transcription; actives raise or lower the signal
In short: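 Cells were dosed for 24 hours, after which total RNA was reverse-transcribed and reporter sequences amplified, labeled and sized by capillary electrophoresis. Activity was fitted in both directions against DMSO.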

[3] = ATG_VDRE_CIS: Attagene CIS-FACTORIAL HepG2 Assay for human Vitamin D Receptor Element (VDRE) (AID 2282968; active means hit-call score of the fitted dose curve at least 0.9, where 1 is the maximum; inactive means score below 0.9); conditions: HepG2 VDRE cis-reporter transcription, actives raise or lower the signal
In short: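 Measures endogenous factor activity through cis-element-driven reporter transcripts in transiently transfected HepG2. Cells are treated 24 h; reporter mRNA is quantified by RT-PCR and capillary electrophoresis; fitting is bidirectional.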

[4] = target: Nuclear receptor subfamily 1 group I member 3 (Homo sapiens) (UniProt Q14994); assay: ATG_CAR_TRANS: Attagene TRANS-FACTORIAL HepG2 Assay for human Constitutive Androstane Receptor (CAR) (AID 2282969); conditions: HepG2 Attagene TRANS-FACTORIAL CAR reporter;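 further: activators raise reporter mRNA above DMSO so AC50 marks induction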
Nuclear receptor subfamily 1 group I member 3 (Homo sapiens), sequence (Q14994 whole entry, looked up, the tested form may be a part): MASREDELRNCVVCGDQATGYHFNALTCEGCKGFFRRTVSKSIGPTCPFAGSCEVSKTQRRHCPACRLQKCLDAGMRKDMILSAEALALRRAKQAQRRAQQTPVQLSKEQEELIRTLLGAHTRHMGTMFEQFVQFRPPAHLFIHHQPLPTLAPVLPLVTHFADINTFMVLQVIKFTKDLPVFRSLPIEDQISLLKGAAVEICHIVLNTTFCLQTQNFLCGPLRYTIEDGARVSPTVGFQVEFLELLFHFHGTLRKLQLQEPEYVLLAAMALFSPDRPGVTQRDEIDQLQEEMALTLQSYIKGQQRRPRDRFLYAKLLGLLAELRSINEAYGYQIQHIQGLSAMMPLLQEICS
In short: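 Signal is reporter mRNA induction relative to DMSO, measured 24 h after dosing by RT-PCR with fluorescent primer extension and capillary electrophoresis. Human HepG2 liver cells carried transiently transfected chimeric NR-Gal4/GAL4-UAS reporter constructs.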

[5] = target: X-box-binding protein 1 (Homo sapiens) (UniProt P17861); assay: ATG_Xbp1_CIS: Attagene CIS-FACTORIAL HepG2 Assay for human X-box Binding Protein 1 (XBP1) (AID 2282972; active means hit-call score of the fitted dose curve at least 0.9, where 1 is the maximum; inactive means score below 0.9); conditions: HepG2 XBP1 cis-element reporter, Attagene multiplex; actives raise or lower the signal
X-box-binding protein 1 (Homo sapiens), sequence (P17861 whole entry, looked up): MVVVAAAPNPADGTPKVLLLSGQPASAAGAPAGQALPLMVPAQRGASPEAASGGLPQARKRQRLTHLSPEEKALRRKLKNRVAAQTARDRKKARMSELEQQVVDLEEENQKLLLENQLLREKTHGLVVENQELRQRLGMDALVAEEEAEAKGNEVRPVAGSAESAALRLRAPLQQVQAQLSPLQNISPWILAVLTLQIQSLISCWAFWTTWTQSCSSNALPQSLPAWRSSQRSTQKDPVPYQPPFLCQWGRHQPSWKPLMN
In short: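 Multiplexed cis-reporter readout in transfected HepG2 liver cells. Exposure lasted 24 hours. Activity in either direction was fitted against DMSO as negative control and baseline.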

[6] = ATG_GAL4_TRANS: Attagene TRANS-FACTORIAL HepG2 Assay for GAL4 (Internal Marker) (AID 2282976); conditions: HepG2 Attagene TRANS GAL4 internal marker reporter
In short: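 Background-control readout: GAL4-UAS reporter transcript in transiently transfected HepG2 cells after 24 h compound exposure. Measured by RT-PCR, 6-FAM primer extension, HpaI digest and capillary electrophoresis; gain-of-signal fit versus DMSO.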

[7] = target: Oxysterols receptor LXR-alpha (Homo sapiens) (UniProt Q13133); assay: ATG_LXRa_TRANS: Attagene TRANS-FACTORIAL HepG2 Assay for human Liver X Receptor alpha (LXRa) (AID 2282980); conditions: HepG2 Attagene TRANS reporter, LXRa transactivation
Oxysterols receptor LXR-alpha (Homo sapiens), sequence (Q13133 whole entry, looked up, the tested form may be a part): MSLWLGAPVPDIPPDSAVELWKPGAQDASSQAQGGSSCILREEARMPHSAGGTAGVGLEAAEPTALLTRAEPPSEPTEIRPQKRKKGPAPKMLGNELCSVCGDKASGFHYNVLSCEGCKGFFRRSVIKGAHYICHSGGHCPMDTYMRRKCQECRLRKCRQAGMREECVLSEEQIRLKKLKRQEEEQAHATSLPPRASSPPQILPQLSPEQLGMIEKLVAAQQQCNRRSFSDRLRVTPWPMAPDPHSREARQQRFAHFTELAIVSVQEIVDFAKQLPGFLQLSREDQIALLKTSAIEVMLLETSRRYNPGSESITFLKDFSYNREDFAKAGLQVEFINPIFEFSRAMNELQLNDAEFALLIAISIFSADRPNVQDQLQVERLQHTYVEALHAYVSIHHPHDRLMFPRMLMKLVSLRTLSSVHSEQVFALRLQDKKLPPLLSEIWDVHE
In short: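 HepG2 cells transiently transfected with GAL4-UAS reporter units for chimeric NR-Gal4 proteins, exposed to chemicals for 24 h. Reporter mRNA quantified by RT-PCR and capillary electrophoresis; gain of signal fitted relative to DMSO.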

[8] = target: Hepatocyte nuclear factor 4-alpha (Homo sapiens) (UniProt P41235); assay: ATG_HNF4a_TRANS: Attagene TRANS-FACTORIAL HepG2 Assay for human Hepatocyte Nuclear Factor 4 alpha (HNF4a) (AID 2282982); conditions: HepG2 HNF4a transactivation reporter, mRNA readout
Hepatocyte nuclear factor 4-alpha (Homo sapiens), sequence (P41235 whole entry, looked up): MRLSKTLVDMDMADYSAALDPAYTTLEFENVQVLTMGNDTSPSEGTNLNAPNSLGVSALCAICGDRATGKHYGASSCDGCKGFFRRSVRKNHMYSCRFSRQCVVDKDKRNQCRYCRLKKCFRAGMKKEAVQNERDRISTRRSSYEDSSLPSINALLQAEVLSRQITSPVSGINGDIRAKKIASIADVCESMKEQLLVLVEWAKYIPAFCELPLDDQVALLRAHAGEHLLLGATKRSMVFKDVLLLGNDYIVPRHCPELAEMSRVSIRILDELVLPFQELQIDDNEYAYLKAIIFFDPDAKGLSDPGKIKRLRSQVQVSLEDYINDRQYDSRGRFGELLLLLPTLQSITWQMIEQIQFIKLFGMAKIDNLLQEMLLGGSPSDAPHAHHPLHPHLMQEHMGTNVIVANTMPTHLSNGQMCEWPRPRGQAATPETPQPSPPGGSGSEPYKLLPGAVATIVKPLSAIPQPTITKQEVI
In short: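 Multiplexed reporter assay: transfected HepG2, 24 h exposure, total RNA → oligo(dT) RT → PCR → 6-FAM extension → HpaI digest → CE fluorescence. DMSO = negative control.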

[9] = ATG_M_32_TRANS: Attagene TRANS-FACTORIAL HepG2 Assay for M32 Transcription Factor (Internal Marker) (AID 2282984); conditions: HepG2 Attagene TRANS M32 internal marker reporter
In short: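 Cell-based TRANS-format assay in HepG2: exogenous chimeric GAL4 reporter units transiently expressed, compounds applied 24 h. Reporter mRNA detected by RT-PCR plus capillary electrophoresis; this readout is an internal background marker.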

[10] = target: Nuclear respiratory factor 1 (Homo sapiens) (UniProt Q16656); assay: ATG_NRF1_CIS: Attagene CIS-FACTORIAL HepG2 Assay for human Nuclear Respiratory Factor 1 (NRF1) Orphan Gene (AID 2282987; active means hit-call score of the fitted dose curve at least 0.9, where 1 is the maximum; inactive means score below 0.9); conditions: HepG2 NRF1 cis-element reporter, Attagene multiplex; actives raise or lower the signal
Nuclear respiratory factor 1 (Homo sapiens), sequence (Q16656 whole entry, looked up, the tested form may be a part): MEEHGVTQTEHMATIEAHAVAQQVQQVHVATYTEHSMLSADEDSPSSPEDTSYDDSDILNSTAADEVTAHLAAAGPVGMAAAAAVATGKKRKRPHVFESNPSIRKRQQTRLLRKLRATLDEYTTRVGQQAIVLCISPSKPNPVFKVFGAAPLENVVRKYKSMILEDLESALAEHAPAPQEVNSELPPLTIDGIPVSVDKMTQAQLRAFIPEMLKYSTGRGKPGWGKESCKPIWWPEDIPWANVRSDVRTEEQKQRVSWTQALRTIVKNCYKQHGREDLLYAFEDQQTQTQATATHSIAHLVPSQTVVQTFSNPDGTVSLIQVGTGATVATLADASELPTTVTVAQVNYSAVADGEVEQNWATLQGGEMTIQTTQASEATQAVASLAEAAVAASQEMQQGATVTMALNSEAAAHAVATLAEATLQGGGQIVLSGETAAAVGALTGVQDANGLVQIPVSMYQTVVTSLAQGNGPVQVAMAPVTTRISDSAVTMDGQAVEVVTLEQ
In short: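 Cells (HepG2, transient MRTU transfection) are exposed to compound for 24 h, then RNA isolated and reporter mRNA amplified and fluorescently labelled. Fragments are separated by capillary electrophoresis; signal change is fitted bidirectionally relative to DMSO.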

[11] = ATG_M_19_TRANS: Attagene TRANS-FACTORIAL HepG2 Assay for M19 Transcription Factor (Internal Marker) (AID 2282974); conditions: HepG2 Attagene TRANS-FACTORIAL M19 internal marker reporter
In short: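 Reporter mRNA induction was measured in transfected HepG2 cells 24 h after dosing. Endpoint fitted upward relative to DMSO and serves as a background control within the multiplexed TRANS panel.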

[12] = target: Bile acid receptor (Homo sapiens) (UniProt Q96RI1); assay: ATG_FXR_TRANS: Attagene TRANS-FACTORIAL HepG2 Assay for Farnesoid X Receptor (FXR) (AID 2282979); conditions: HepG2 Attagene TRANS FXR-GAL4 reporter transcription;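 further: hits raise reporter mRNA above DMSO so AC50 marks FXR activation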
In short: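 HepG2 cells were transiently transfected with GAL4-UAS reporters driven by chimeric NR-Gal4 proteins and dosed for 24 h. Reporter mRNA was quantified by RT-PCR, fluorescent labelling, HpaI digestion and capillary electrophoresis, with gain of signal scored versus DMSO.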

[13] = target: Oxysterols receptor LXR-beta (Homo sapiens) (UniProt P55055); assay: ATG_LXRb_TRANS: Attagene TRANS-FACTORIAL HepG2 Assay for human Liver X Receptor beta (LXRb) (AID 2282981); conditions: HepG2 Attagene TRANS GAL4-LXRb reporter, mRNA
Oxysterols receptor LXR-beta (Homo sapiens), sequence (P55055 whole entry, looked up, the tested form may be a part): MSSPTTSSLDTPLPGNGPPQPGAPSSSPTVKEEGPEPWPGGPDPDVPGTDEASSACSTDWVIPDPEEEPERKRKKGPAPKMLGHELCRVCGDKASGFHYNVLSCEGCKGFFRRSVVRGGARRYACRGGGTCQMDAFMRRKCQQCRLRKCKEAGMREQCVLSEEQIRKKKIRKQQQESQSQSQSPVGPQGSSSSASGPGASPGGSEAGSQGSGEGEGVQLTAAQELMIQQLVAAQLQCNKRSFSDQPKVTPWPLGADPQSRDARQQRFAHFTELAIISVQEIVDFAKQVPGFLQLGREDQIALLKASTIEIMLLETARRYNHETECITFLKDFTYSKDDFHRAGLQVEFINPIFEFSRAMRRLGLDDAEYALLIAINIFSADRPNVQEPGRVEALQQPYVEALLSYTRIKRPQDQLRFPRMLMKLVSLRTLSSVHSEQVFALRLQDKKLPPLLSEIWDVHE
In short: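 After 24 h of chemical treatment, transfected HepG2 cells yield total RNA; reporter cDNA is PCR-amplified, FAM-labelled, HpaI-cut and run on capillary electrophoresis. Signal reflects chimeric LXRb-Gal4 activity on GAL4-UAS reporters.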

[14] = ATG_M_06_TRANS: Attagene TRANS-FACTORIAL HepG2 Assay for M06 Transcription Factor (Internal Marker) (AID 2282983); conditions: HepG2 Attagene TRANS M06 internal marker reporter
In short: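 mRNA levels of a reporter transcript, quantified as FAM fluorescence on capillary electrophoresis, served as readout. HepG2 cells expressing exogenous GAL4-chimera reporter constructs were exposed for 24 h. Gain of signal over DMSO was evaluated.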

[15] = target: Transcriptional activator Myb (Homo sapiens) (UniProt P10242); assay: ATG_Myb_CIS: Attagene CIS-FACTORIAL HepG2 Assay for human Myeloblastosis (Myb) Proto-Oncogene Transcription Factor (AID 2282986; active means hit-call score of the fitted dose curve at least 0.9, where 1 is the maximum; inactive means score below 0.9); conditions: HepG2 Attagene CIS-FACTORIAL Myb reporter transcription; actives raise or lower the signal
Transcriptional activator Myb (Homo sapiens), sequence (P10242 whole entry, looked up): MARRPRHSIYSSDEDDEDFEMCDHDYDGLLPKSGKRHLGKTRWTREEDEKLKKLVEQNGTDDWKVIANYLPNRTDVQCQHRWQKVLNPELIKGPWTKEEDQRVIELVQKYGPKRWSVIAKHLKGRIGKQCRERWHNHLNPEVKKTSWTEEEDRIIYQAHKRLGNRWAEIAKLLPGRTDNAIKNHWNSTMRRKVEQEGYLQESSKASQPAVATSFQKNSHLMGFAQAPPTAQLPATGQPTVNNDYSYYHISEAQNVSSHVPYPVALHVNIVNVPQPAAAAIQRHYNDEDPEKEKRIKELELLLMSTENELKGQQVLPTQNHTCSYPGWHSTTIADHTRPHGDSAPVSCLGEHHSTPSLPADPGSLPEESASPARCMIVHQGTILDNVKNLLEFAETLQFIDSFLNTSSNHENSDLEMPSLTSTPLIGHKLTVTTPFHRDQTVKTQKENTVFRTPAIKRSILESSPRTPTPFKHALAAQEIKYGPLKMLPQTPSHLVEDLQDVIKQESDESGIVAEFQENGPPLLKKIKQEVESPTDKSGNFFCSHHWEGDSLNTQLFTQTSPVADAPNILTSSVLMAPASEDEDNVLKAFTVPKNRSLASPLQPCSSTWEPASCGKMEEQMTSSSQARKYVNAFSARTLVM
In short: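 Transiently transfected HepG2 cells, treated 24 h. Reporter mRNA quantified by RT-PCR/capillary electrophoresis; bidirectional fit relative to DMSO.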

[16] = target: Estrogen receptor (Homo sapiens) (UniProt P03372); assay: ATG_ERa_TRANS: Attagene TRANS-FACTORIAL HepG2 Assay for human Estrogen Receptor alpha (ERa) (AID 2282970); conditions: HepG2 Attagene TRANS ERa GAL4 reporter, mRNA
Estrogen receptor (Homo sapiens), sequence (P03372 whole entry, looked up, the tested form may be a part): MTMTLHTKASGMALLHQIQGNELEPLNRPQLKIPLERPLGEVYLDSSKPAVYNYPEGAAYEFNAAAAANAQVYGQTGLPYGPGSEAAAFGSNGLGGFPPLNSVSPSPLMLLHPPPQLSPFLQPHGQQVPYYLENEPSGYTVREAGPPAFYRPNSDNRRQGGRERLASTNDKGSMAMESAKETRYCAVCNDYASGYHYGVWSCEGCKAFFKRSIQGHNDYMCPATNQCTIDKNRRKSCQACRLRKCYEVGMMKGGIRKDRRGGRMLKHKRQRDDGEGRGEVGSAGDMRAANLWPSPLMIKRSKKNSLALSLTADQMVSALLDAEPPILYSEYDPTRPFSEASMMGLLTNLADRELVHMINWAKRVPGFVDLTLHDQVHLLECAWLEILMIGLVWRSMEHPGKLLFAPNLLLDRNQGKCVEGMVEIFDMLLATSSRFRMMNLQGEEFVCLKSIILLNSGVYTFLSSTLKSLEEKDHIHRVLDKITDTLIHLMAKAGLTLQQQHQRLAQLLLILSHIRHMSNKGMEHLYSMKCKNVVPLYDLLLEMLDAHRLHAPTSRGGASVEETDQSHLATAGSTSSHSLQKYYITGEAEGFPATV
In short: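 Gal4-fusion ERa transactivation, measured as reporter transcript level in transiently transfected HepG2 cells. Exposure 24 h; RT-PCR plus capillary electrophoresis with fluorescence detection.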

[17] = target: Steroid hormone receptor ERR1 (Homo sapiens) (UniProt P11474); assay: ATG_ERRa_TRANS: Attagene TRANS-FACTORIAL HepG2 Assay for human Estrogen-Related Receptor alpha (ERRa) (AID 2282971); conditions: HepG2 Attagene TRANS reporter, ERRa transactivation
Steroid hormone receptor ERR1 (Homo sapiens), sequence (P11474 whole entry, looked up, the tested form may be a part): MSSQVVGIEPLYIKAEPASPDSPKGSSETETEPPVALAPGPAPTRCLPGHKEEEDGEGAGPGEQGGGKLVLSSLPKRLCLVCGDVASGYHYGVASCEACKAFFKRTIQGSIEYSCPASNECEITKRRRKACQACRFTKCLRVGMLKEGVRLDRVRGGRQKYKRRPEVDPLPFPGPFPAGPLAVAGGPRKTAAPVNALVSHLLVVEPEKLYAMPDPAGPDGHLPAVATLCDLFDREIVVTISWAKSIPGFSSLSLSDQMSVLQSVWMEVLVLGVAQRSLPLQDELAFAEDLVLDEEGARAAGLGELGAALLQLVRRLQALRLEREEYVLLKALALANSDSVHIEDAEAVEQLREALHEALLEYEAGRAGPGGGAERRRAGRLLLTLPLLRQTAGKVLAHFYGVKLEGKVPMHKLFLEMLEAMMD
In short: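 HepG2 cells transiently transfected with GAL4-UAS reporter units and chimeric NR-Gal4 constructs; after 24 hour compound incubation, reporter mRNA quantified by RT-PCR, fluorescent labelling and capillary electrophoresis, gain of signal versus DMSO.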

[18] = target: Nuclear receptor subfamily 4 group A member 2 (Homo sapiens) (UniProt P43354); assay: ATG_NURR1_TRANS: Attagene TRANS-FACTORIAL HepG2 Assay for human Nuclear Receptor Related Protein 1 (NURR1) (AID 2282985); conditions: HepG2 Attagene TRANS reporter, mRNA readout
Nuclear receptor subfamily 4 group A member 2 (Homo sapiens), sequence (P43354 whole entry, looked up, the tested form may be a part): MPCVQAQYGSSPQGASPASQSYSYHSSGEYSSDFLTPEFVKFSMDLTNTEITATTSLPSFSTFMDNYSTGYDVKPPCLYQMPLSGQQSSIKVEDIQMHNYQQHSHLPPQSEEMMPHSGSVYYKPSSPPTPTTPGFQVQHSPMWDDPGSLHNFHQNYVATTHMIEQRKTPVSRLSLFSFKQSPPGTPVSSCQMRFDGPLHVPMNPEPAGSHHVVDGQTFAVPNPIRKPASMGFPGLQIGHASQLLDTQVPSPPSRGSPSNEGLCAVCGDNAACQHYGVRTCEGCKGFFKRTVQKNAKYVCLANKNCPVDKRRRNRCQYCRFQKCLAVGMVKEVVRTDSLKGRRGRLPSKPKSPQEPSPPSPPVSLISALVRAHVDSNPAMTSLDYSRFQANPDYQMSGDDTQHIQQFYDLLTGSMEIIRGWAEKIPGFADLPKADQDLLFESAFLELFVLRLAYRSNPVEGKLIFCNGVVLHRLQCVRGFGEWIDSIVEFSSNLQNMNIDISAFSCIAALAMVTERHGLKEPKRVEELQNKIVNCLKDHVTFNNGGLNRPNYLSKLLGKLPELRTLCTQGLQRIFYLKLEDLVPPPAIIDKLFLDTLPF
In short: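 Measures transcriptional activation by an exogenous NR-Gal4 chimera in transfected HepG2 liver cells. After 24 h, reporter RNA is reverse-transcribed, amplified and resolved by capillary electrophoresis; DMSO defines baseline.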

[19] = target: Glucocorticoid receptor (Homo sapiens) (UniProt P04150); assay: ATG_GR_TRANS: Attagene TRANS-FACTORIAL HepG2 Assay for human Glucocorticoid Receptor (GR) (AID 2282978); conditions: HepG2 Attagene TRANS GR reporter, mRNA transcription;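 further: activators score as hits since higher reporter transcript over DMSO is fitted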
In short: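 Reporter transcript levels, detected by fluorescence after RT-PCR and capillary electrophoresis, served as the endpoint. HepG2 cells bearing transfected GAL4-UAS reporters responsive to NR-GAL4 chimeras were incubated with compound 24 h; DMSO defined baseline.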

Measured: AC50

C=CC(=O)NC(C)(C)CS(=O)(=O)O
inactive: [1] | [2] | [3] | [4] | [5] | [6] | [7] | [8] | [9] | [10]

c1cc(N(CC2CO2)CC2CO2)ccc1OCC1CO1 (configuration not stated)
active: [3] 36.8 µM | [5] 12.9 µM
not listed: [6] | [9] | [16] | [17] | [18] | [19]
inactive: all other assays above

CCC(Cc1ccccc1)(C(=O)c1ccc(N2CCOCC2)cc1)N(C)C (configuration not stated)
inactive: [2] | [17] | [5] | [11] | [12] | [9] | [15]
active: [1] 23.5 µM | [3] 6.85 µM | [16] 1.03 µM | [7] 23.3 µM | [13] 27.5 µM | [18] 41 µM | [10] 30.3 µM

CCOc1ccc(N)c([N+](=O)[O-])c1
not listed: [6] | [7] | [9] | [11] | [12] | [16] | [17] | [19]
inactive: all other assays above

C=C(C)c1cccc(C(C)(C)N=C=O)c1
active: [3] 0.377 µM
not listed: [6] | [8] | [12] | [16] | [17] | [18]
inactive: all other assays above

NC(=O)N=NC(N)=O
not listed: [7] | [9] | [11] | [16] | [19]
inactive: all other assays above

Cc1cc(=O)n(-c2ccccc2)n1C
not listed: [4] | [6] | [7] | [8] | [12] | [13] | [19]
inactive: all other assays above

O=C(/C=C/C=C/c1ccc2c(c1)OCO2)N1CCCCC1
active: [1] 100 µM | [3] 2.53 µM
not listed: [4] | [7] | [8] | [11] | [13] | [19]
inactive: all other assays above

O=C(O)CCCCCCCCCC(=O)O
active: [16] 22.7 µM
not listed: [4] | [7] | [11] | [12]
inactive: all other assays above

OCCc1ccncc1
not listed: [4] | [9] | [11] | [12] | [13] | [18] | [19]
inactive: all other assays above
